Source: PubChem BioAssay AID1851 (National Center for Advancing Translational Sciences (NCATS), 2009)
About 5,800 (36%) of roughly 16,000 compounds were called active. Inconclusive results (about 23%) are left out. Calls follow the shape of the dose curve; as a rule, active = well fitted curve in the direction sought with a large enough effect; inconclusive = small, poorly fitted or top-dose-only effect, or effect the other way; inactive = no such curve, though single readings can be large or run the other way. This is one part of the list.

Each compound was assayed against Cytochrome P450 2C19 (Homo sapiens) (UniProt P33261) (assay: Cytochrome panel assay with activity outcomes). Settings: recombinant CYP, pro-luciferin dealkylation, luminescence, p450-cyp2c19; series mostly up to 57.1 µM; activity, negative = inhibition: at the top concentration.
Chain of Cytochrome P450 2C19 (Homo sapiens) (P33261 whole entry, looked up): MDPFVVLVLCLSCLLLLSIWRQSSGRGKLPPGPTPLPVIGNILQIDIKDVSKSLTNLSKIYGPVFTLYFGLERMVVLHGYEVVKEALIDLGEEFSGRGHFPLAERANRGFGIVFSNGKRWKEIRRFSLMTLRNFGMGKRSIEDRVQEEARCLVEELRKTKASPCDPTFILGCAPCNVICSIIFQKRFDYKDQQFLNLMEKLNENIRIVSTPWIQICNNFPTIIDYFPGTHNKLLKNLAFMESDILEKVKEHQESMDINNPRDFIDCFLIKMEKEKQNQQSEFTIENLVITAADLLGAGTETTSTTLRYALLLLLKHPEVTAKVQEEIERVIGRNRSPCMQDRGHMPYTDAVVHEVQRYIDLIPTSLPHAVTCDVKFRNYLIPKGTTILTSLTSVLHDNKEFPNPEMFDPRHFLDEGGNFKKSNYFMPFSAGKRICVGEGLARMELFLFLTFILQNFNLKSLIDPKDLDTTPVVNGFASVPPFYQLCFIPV
% is scaled to controls: 0 for no effect and ±100 for the full control effect.

AC50, inactive:
Cc1ccccc1S(=O)(=O)c1c(C)cc(-c2ccccc2)[nH]c1=O, O=C(c1cnccn1)N1CCC2(CC1)CCN(C(c1ccccc1)c1ccccc1)CC2

AC50, active:
CCOc1ccc(C(F)(F)F)cc1NC(C)=O 28.2 µM, CCC/C=C(\CCC)C(NS(=O)(=O)c1ccc(Cl)cc1)c1ccccc1 (stereo unspecified) 0.398 µM, COc1ccc2[nH]cc(CCNc3ccnc(-c4cccnc4)n3)c2c1 1 µM, CN(Cc1ccco1)c1cc(-c2ccc3c(c2)OCO3)ncn1 10 µM, Cc1ccccc1-c1nc(N(C)Cc2ccco2)c2ccccc2n1 10 µM, O=C(Cc1ccccc1)NCCSCc1ccc(Cl)cc1 2.24 µM, Cc1ccc(Cl)cc1N1CCN(S(=O)(=O)c2ccc3c(c2)OCCO3)CC1 3.98 µM, CCCC(C(=O)Nc1nccs1)c1ccccc1 (stereo unspecified) 3.16 µM, CC1CCCN(C(=O)c2sc3cc([N+](=O)[O-])ccc3c2Cl)C1 (stereo unspecified) 3.98 µM, CC(=O)N1CC(=O)N(OCc2ccccc2)C1c1ccc(Cl)cc1Cl (stereo unspecified) 3.16 µM, O=C(NCc1ccco1)c1cc(C(=O)C2CC2)c[nH]1 25.1 µM, COc1ccc(CNc2ncnc3ccc(-c4cccc(NS(C)(=O)=O)c4)cc23)c(OC)c1 2.51 µM, COCOc1ccc(Br)cc1C(=O)[C@H]1O[C@H]1c1cccc(OC)c1 0.0631 µM, O=S(=O)(N/N=C/c1ccc2c(c1)OCCO2)c1ccc(Cl)cc1 2.82 µM, COc1ccc(Nc2ncnc3sc(-c4ccccc4)cc23)cc1 3.16 µM, COc1cccc(OC)c1C(=O)NC(=S)N1CCN(c2ccc(C(F)(F)F)cc2[N+](=O)[O-])CC1 14.1 µM, Cn1c(-c2sc(=S)n(-c3ccccc3)c2N)nc2ccccc21 1.41 µM, COC(=O)[C@@]1(Cc2ccccc2)[C@H]2c3cc(C(=O)N4CCCC4)n(Cc4nc5ccccc5[nH]4)c3C[C@H]2CN1C(=O)c1ccccc1 15.8 µM, Cc1nc(NC(=O)c2ccccc2)sc1-c1csc(Nc2ccc(Cl)cc2)n1 0.316 µM, CC12c3ccccc3C(c3ccccc31)C1C(=O)N(Cc3cccnc3)C(=O)C12 (stereo unspecified) 1.26 µM, S=C1SCN(C2CCCCCCCCCCC2)CN1C1CCCCCCCCCCC1 3.98 µM, N#CCSc1nc2cc(C(=O)N3CCCC3)ccc2c(=O)n1Cc1ccccc1 11.2 µM, CC(=O)NCCNc1nc(-c2ccccc2Cl)nc2ccccc12 3.98 µM, COc1cccc(-c2ccc3ncnc(NCc4cnc(C)cn4)c3c2)c1 15.8 µM, O=C(c1ccco1)N1CCC2(CC1)CCN(c1cccc(-c3ccccc3)c1)CC2 10 µM, CC(C)c1ccc(N=c2c([N+](=O)[O-])nn(-c3ccc4c(c3)OCCO4)n2O)cc1 11.2 µM

activity, negative = inhibition, inactive:
COc1ccc(CCN2C(=O)C(O)=C(C(=O)c3ccco3)C2c2cccs2)cc1OC (stereo unspecified) -19.4%, O=C(Nc1ccc(-c2cn3ccccc3n2)cc1)c1cc(Br)ccc1O -1.2% [at 11.4 µM], Oc1cc(O)cc(/C=C\c2ccc(O)c(O)c2)c1 -27.7%, N/N=C1/CC(=O)NC(=O)N1 -9.46% [at 11.4 µM], Cc1cc(C2(c3cc(C)c(O)c(C(=O)O)c3)OS(=O)(=O)c3ccccc32)cc(C(=O)O)c1O 12.7% [at 11.4 µM], COc1ccc(NC(=O)C2(c3ccc(NC(=O)c4ccc(C)cc4)cc3)CCCC2)cc1 23.1%, Cc1ccc(C)c(-n2c(CNC(=O)c3ccco3)nnc2SCC(=O)N2CCc3ccccc32)c1 17%, Cc1ccc(C)c(NC(=O)Cn2c([N+](=O)[O-])cnc2C)c1 -43.3%, O=C(O)c1cccc(CN2CCCCC2)c1 9.75% [at 11.4 µM], N=C(N)[C@H](N=Nc1ccccc1)C(N)=O -26.2% [at 11.4 µM], CO[C@H]1COC(=O)C/C=C\[C@H](C)[C@@H](OC)COC(=O)[C@H](C)COC(=O)C/C=C\[C@@H]1C 9.22% [at 11.4 µM], CO[C@@H]1/C=C\CC(=O)N[C@@H](C)C(=O)OC[C@H](NS(=O)(=O)c2ccc(C)cc2)[C@H](C)/C=C\CC(=O)OC[C@H]1C -0.432% [at 11.4 µM], Br/C(=N\Nc1nn[nH]n1)c1ccncc1 22.2% [at 11.4 µM], CC(=O)NCCNc1cc(-c2ccccc2C)ncn1 9.99%, O=C(Nc1ccccc1)N1CC[C@@]2(CCCN(C(=O)c3ccco3)C2)C1 -17.2%, CCN1CCN(CC(=O)N2c3ccccc3CC2C)CC1 (stereo unspecified) -27.5%, O=C(O)c1cc(=O)c2ccc(Cl)cc2[nH]1 14.6%, COc1ccccc1N1CCN(CCN2C(=O)c3ccccc3C(C)(C)C2=O)CC1 -24%, COc1ccccc1-c1ccc2ncnc(NCCNC(C)=O)c2c1 -43%, CS(=O)(=O)Nc1cccc(-c2cncnc2Nc2ccc(F)cc2)c1 -34.9%, COc1ccccc1CN1CCC2(CC1)CCN(C(=O)c1cccn1C)CC2 2.93%, COc1ccc(-c2nc3cnc(N4CCOCC4)nc3n(C[C@H]3CCCO3)c2=O)cc1 -19.7%, CCc1cccc2c(C=C(C#N)C#N)cn(CC(=O)N3CCCCC3)c12 52.3%, O=C(c1cc(C(F)(F)F)cc(C(F)(F)F)c1)N1CCC2(CC1)CN(c1ccncc1)C2 -19.3%, Clc1ccc(CSC2=NCCN2)cc1Cl -10.9% [at 11.4 µM], COCC(=O)N1CCC2(CC1)CN(Cc1ccc(C#N)cc1)C2 24.8%, Clc1ccc(Cl)c(SCCCN2CCNCC2)c1 11.4% [at 11.4 µM], CC(C)CN1CC2(CCN(C(=O)c3cccc(F)c3)CC2)C1 19.3%, COc1cc(=O)n2c(n1)SCCC2 -7.61%, O=C(O)/C=C\C(=O)Nc1ccc2c(c1)C(=O)c1cc(F)ccc1-2 28.8% [at 11.4 µM], Cc1cc(N2CCN(C)CC2)nc2ccc(NC(=O)CCC(=O)NCc3ccco3)cc12 34.7%, Oc1ccc2ccccc2c1C=NCc1c(O)ccc2ccccc12 -16.5% [at 11.4 µM], COc1ccc2c3c([nH]c2c1)[C@@H]1C[C@@H]2[C@@H](C[C@H](O)[C@H](OC)[C@H]2C(=O)O)CN1CC3 -43.7% [at 25.6 µM]
